Measurements reported in PubChem BioAssay (Tox21).
Results filed as inconclusive are left out. A call without a number means that no potency is given here. Calls of active or inactive are those of the source. Calls follow the shape of the dose curve; as a rule, active = well fitted activation curve with a large enough effect in the signal ratio in the repeat runs (not every such curve was filed as active); inconclusive = weak or mixed curves, or effect the other way; inactive = no such curve, though single readings can be large or run the other way; the % refers to the signal ratio.
Potency is read from the fitted curve at half-maximal effect.

Test: qHTS assay for small molecule agonists of the antioxidant response element (ARE) signaling pathway (AID 743202)
Conditions: HepG2 ARE-bla reporter, beta-lactamase FRET, 16 h; series mostly up to 73.3 µM
Description: U.S. Tox21 Program National Center for Advancing Translational Sciences [NCATS] NIH Chemical Genomics Center [NCGC] U.S. Environmental Protection Agency [EPA] National Institutes of Environmental Health Sciences [NIEHS] National Toxicology Program [NTP] U.S. Food and Drug Administration [FDA] Tox21 Assay Overview: Oxidative stress has been implicated in the pathogenesis of a variety of diseases ranging from cancer to neurodegeneration. The antioxidant response element (ARE) signaling pathway plays an important role in the amelioration of oxidative stress. The CellSensor ARE-bla HepG2 cell line (Invitrogen) can be used for analyzing the Nrf2/antioxidant response signaling pathway. Nrf2 (NF-E2-related factor 2) and Nrf1 are transcription factors that bind to AREs and activate these genes. The CellSensor ARE-bla Hep G2 cell line contains a beta-lactamase reporter gene under control of the Antioxidant Response Element (ARE) stably integrated into HepG2 cells. The activation of the report gene under culture conditions can be detected by fluorescence intensity. This cell line has been used to screen the Tox21 10K compound library to identify agonists that induce oxidative stress.
Tox21 Assay Protocol Summary: The ARE-bla cells were dispensed at 2,000 cells/5 ul/well in 1536-well black wall/clear bottom plates using a Multidrop dispenser. After the assay plates were incubated at a 37 C/5% CO2 incubator for 5 hours, 23 nL of compounds dissolved in DMSO, positive controls or DMSO only was transferred to the assay plate by a pin tool. The plates were incubated at 37 C for 16 hours. After 1 uL of LiveBLAzer B/G FRET substrate was added using a Flying Reagent Dispenser, the plates were incubated at room temperature for 2 hours, and fluorescence intensity was measured by an Envision plate reader.
In the case of `Cc1onc(-c2ccccc2)c1C(=O)Cl`, the Potency was “inactive”. For `CCOC(=O)CS`, the Potency was “inactive”. For `COC(=O)c1ccc2cc(C(=O)OC)ccc2c1`, the Potency was “inactive”. With `COc1ccc(Nc2ccc(OC)cc2)cc1` the Potency was “inactive”. In the case of `Cc1ccc([N+](=O)[O-])c(N)c1`, the Potency was “inactive”. With `CCOC(=O)NCCC[Si](OCC)(OCC)OCC` the Potency was “inactive”. In the case of `CCCNC(C)(C)COC(=O)c1ccccc1`, the Potency was “inactive”. For `OCCN(CCO)c1ccccc1`, the Potency was “inactive”. With `CCCCCCOc1ccc(N)cc1` the Potency was “inactive”. With `O=C1C=CC(=O)O1` the Potency was “inactive”. With `O=Cc1ccc(O)c(O)c1O` the Potency was 23.7 µM (active). In the case of `CN1CCN(c2c(F)cc3c(=O)c(C(=O)O)cn(CCF)c3c2F)CC1`, the Potency was “inactive”. With `O=C(O)[C@@H]1CSCN1` the Potency was “inactive”. With `CC(CNC1CCCCC1)OC(=O)c1ccccc1` (stereo not given) the Potency was “inactive”. With `CC(C)NCC(O)COc1ccc(CCOCC2CC2)cc1` (stereo not given) the Potency was “inactive”. In the case of `CCN(O)CC`, the Potency was “inactive”. With `CCCCCCCCCCCCCCCCOP(=O)([O-])OCC[N+](C)(C)C` the Potency was “inactive”. For `CC(C)C[C@H](NC(=O)OCC1c2ccccc2-c2ccccc21)C(=O)O`, the Potency was “inactive”. In the case of `Cc1ccc([N+](=O)[O-])cc1Cl`, the Potency was “inactive”. With `Cc1ccc(C=O)s1` the Potency was “inactive”. In the case of `CC(C)(C)C1CCCCC1=O` (stereo not given), the Potency was “inactive”. With `CCOC(=O)C1CC(=O)C(=C(O)C2CC2)C(=O)C1` (stereo not given) the Potency was “inactive”. In the case of `NC/C=C/C(=O)O`, the Potency was “inactive”. For `CC(C)C(=O)OCC(C)(C)C(O)C(C)C` (stereo not given), the Potency was “inactive”. For `CC(C)CC(=O)OCc1ccccc1`, the Potency was “inactive”. For `CN1CCN(C2=Nc3ccccc3Oc3ccc(Cl)cc32)CC1`, the Potency was “inactive”. For `CCCCCCCOC(=O)CCC`, the Potency was “inactive”. In the case of `CCCNC(C)C(=O)Nc1c(C)csc1C(=O)OC` (stereo not given), the Potency was “inactive”. For `O=C(O)[C@@H](O)[C@H](O)[C@H](O)[C@@H](O)C(=O)O`, the Potency was “inactive”. In the case of `ICCc1ccccc1`, the Potency was “inactive”. In the case of `CC(=O)N[C@@H](CC(C)C)C(=O)O`, the Potency was “inactive”. With `CC(C)(C)c1cccc(O)c1` the Potency was “inactive”. With `CCc1cc(Cl)c(OC)c(C(=O)NC[C@@H]2CCCN2CC)c1O` the Potency was “inactive”. In the case of `CCC(=O)Nc1ccc(O)cc1`, the Potency was “inactive”. With `CC(C)(C)c1ccc(OC(=O)c2ccccc2O)cc1` the Potency was “inactive”. In the case of `O=C1CCCCCCCCCCC(=O)OCCO1`, the Potency was “inactive”. For `O=C(C(Cl)Cl)N1CCOC12CCCCC2`, the Potency was 34.4 µM (active). In the case of `CCCCC(CC)COC(=O)COc1cc(Cl)c(Cl)cc1Cl` (stereo not given), the Potency was “inactive”. In the case of `O=C1CCN(c2ccccc2)N1`, the Potency was “inactive”. With `NCCC(O)(P(=O)(O)O)P(=O)(O)O` the Potency was “inactive”.
